The values that follow come from PubChem BioAssay (NCI).

About 79,000 compounds went through this panel and 15% of them were active in at least one assay; those are over-represented in the sample as a whole. A number with no mark means an inactive call. The source made the active and inactive calls. Rule as the data show it: active = growth inhibition above about 70%; inactive = the rest.

A short description of test [1]: NCI Yeast Anticancer Drug Screen. Data for the rad50 strain (AID 155).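 Also: 0% = growth of vehicle-only cultures of the same strain.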 The note with it: S. cerevisiae rad50 strain growth inhibition, stronger effect = higher value. The gist of the method: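 Vehicle-treated cultures provide the reference for the growth inhibition reported for compound-exposed, repair-deficient yeast.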
A short description of test [2]: NCI Yeast Anticancer Drug Screen. Data for the mec2-1 strain (AID 157). The settings on record: S. cerevisiae mec2-1 strain, stronger effect = higher value. The procedure, abridged:
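Vehicle-treated cultures served as reference for growth inhibition of compound-exposed mec2-1 yeast.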

A short description of test [3]: NCI Yeast Anticancer Drug Screen. Data for the sgs1 mgt1 strain (AID 161).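 Also: 0% = growth of cultures given vehicle only.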 The note with it: S. cerevisiae sgs1 mgt1 strain, stronger effect = higher value. The gist of the method: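 Test agents were incubated with a DNA-repair-mutant yeast strain. Growth was then read and compared against vehicle-treated controls.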
A short description of test [4]: NCI Yeast Anticancer Drug Screen. Data for the cln2 rad14 strain (AID 165).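 Also: 0% = growth equal to vehicle treated cultures.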 The settings on record: S. cerevisiae cln2 rad14 strain, stronger effect = higher value. The gist of the method:
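Each compound was tested on cln2 rad14 yeast. Inhibition of growth was calculated against vehicle-exposed controls.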

A short description of test [5]: NCI Yeast Anticancer Drug Screen. Data for the bub3 strain (AID 167). The note with it: S. cerevisiae bub3 mutant strain, stronger effect = higher value. The procedure, abridged: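 Mutant yeast screening strain plus compound; vehicle-treated cultures serve as the 0% inhibition reference.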
Test [6] is described as follows: NCI Yeast Anticancer Drug Screen. Data for the mlh1 rad18 strain (AID 175). The settings on record: S. cerevisiae mlh1 rad18 strain growth inhibition, stronger effect = higher value. The gist of the method: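 Vehicle-treated cultures served as the reference for growth inhibition in a yeast strain carrying DNA damage repair alterations exposed to each compound.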
[7] abbreviates: at 5.0 µM (retest, dose inferred, filed as 0.5).
Where [8] appears, read: at 50.0 µM (retest, dose inferred, filed as 5.0).

Regarding `CCCC(=O)C1=C(O)C(Cc2c(O)c(C)c(O)c(C(=O)CCC)c2O)=C(O)C(C)(C)C1=O`, the growth inhibition was -1% in test [1] (setting [7]); 52% in test [1] (setting [8]); 98.2% (active) in test [1] (at 50.0 µM); 4% in test [2] (setting [7]); 34% in test [2] (setting [8]); 92.9% (active) in test [2] (at 50.0 µM). For the same molecule, the growth inhibition was 6% in test [3] (setting [7]); 56% in test [3] (setting [8]); 98.5% (active) in test [3] (at 50.0 µM); -4% in test [4] (setting [7]); 83% (active) in test [4] (setting [8]); 99.1% (active) in test [4] (at 50.0 µM). In addition, the growth inhibition was -1% in test [5] (setting [7]); 92% (active) in test [5] (setting [8]); 98.3% (active) in test [5] (at 50.0 µM); 7% in test [6] (setting [7]); 66% in test [6] (setting [8]); 99% (active) in test [6] (at 50.0 µM).
As to `Cc1ccc(C2C(O)=C(c3ccccc3)Sc3ccc(C)cc32)cc1` (stereo not given), the growth inhibition in test [1] (setting [7]) is 12%; in test [1] (setting [8]) it was 33%; in test [1] (at 50.0 µM), 35.6%; in test [2] (setting [7]) it was -5%; in test [2] (setting [8]) it was 77% (active); in test [2] (at 50.0 µM), 2.45%. Besides, the growth inhibition in test [3] (setting [7]) was 5%; in test [3] (setting [8]) it was 74% (active); in test [3] (at 50.0 µM), 77% (active); in test [4] (setting [7]) it was -5%; in test [4] (setting [8]), 51%; in test [4] (at 50.0 µM), 23.2%. Further, the growth inhibition in test [5] (setting [7]) is -4%; in test [5] (setting [8]) it was 39%; in test [5] (at 50.0 µM) it was 13.4%; in test [6] (setting [7]), -8%; in test [6] (setting [8]) it was 81% (active); in test [6] (at 50.0 µM), 31.4%.
As to `N#CCCN(C(=S)Nc1ccc(Cl)c(Cl)c1)C1CCCCC1`, the growth inhibition is 2% in test [1] (setting [7]); 91% (active) in test [1] (setting [8]); 78.9% (active) in test [1] (at 50.0 µM); 0% in test [2] (setting [7]); 91% (active) in test [2] (setting [8]); 79.7% (active) in test [2] (at 50.0 µM). Further, the growth inhibition was 2% in test [3] (setting [7]); 90% (active) in test [3] (setting [8]); 86.3% (active) in test [3] (at 50.0 µM); -1% in test [4] (setting [7]); 83% (active) in test [4] (setting [8]); 71.9% (active) in test [4] (at 50.0 µM). In addition, the growth inhibition in test [5] (setting [7]) is 2%; in test [5] (setting [8]), 88% (active); in test [5] (at 50.0 µM) it was 79.2% (active); in test [6] (setting [7]) it was 3%; in test [6] (setting [8]), 90% (active); in test [6] (at 50.0 µM) it was 75.1% (active).
With `S=c1[nH]c2cc(-c3ccccc3)ccc2o1`, the growth inhibition in test [1] (setting [7]) is 63%; in test [1] (setting [8]), 98% (active); in test [1] (at 50.0 µM) it was 64.2%; in test [2] (setting [7]) it was 37%; in test [2] (setting [8]), 98% (active); in test [2] (at 50.0 µM), 53.1%. In addition, the growth inhibition in test [3] (setting [7]) is 17%; in test [3] (setting [8]), 72% (active); in test [3] (at 50.0 µM), 78% (active); in test [4] (setting [7]), 52%; in test [4] (setting [8]) it was 65%; in test [4] (at 50.0 µM), 47.1%. Also, the growth inhibition was 19% in test [5] (setting [7]); 52% in test [5] (setting [8]); 52% in test [5] (at 50.0 µM); 51% in test [6] (setting [7]); 98% (active) in test [6] (setting [8]); 47.8% in test [6] (at 50.0 µM).
Take `CCOC(=O)c1ccc(N(CCC(O)CN=[N+]=[N-])S(=O)(=O)c2ccc(C)cc2)cc1` (stereo not given): the growth inhibition was 9% in test [1] (setting [7]); 66% in test [1] (setting [8]); 57% in test [1] (at 50.0 µM); 11% in test [2] (setting [7]); 23% in test [2] (setting [8]); 19.4% in test [2] (at 50.0 µM). Also, the growth inhibition was 18% in test [3] (setting [7]); 63% in test [3] (setting [8]); 53.4% in test [3] (at 50.0 µM); 0% in test [4] (setting [7]); 3% in test [4] (setting [8]); 40.6% in test [4] (at 50.0 µM). Also, the growth inhibition was -4% in test [5] (setting [7]); 49% in test [5] (setting [8]); 5.9% in test [5] (at 50.0 µM); 29% in test [6] (setting [7]); 84% (active) in test [6] (setting [8]); 55.1% in test [6] (at 50.0 µM).
Turning to `CC(=O)N(N)c1ccccc1`, the growth inhibition in test [1] (setting [7]) is 8%; in test [1] (setting [8]) it was 56%; in test [1] (at 50.0 µM), 57.5%; in test [2] (setting [7]), 0%; in test [2] (setting [8]), 42%; in test [2] (at 50.0 µM) it was 32.2%. Moreover, the growth inhibition was 4% in test [3] (setting [7]); 53% in test [3] (setting [8]); 33.3% in test [3] (at 50.0 µM); 4% in test [4] (setting [7]); 51% in test [4] (setting [8]); 57.7% in test [4] (at 50.0 µM). Besides, the growth inhibition is 7% in test [5] (setting [7]); 77% (active) in test [5] (setting [8]); 87.8% (active) in test [5] (at 50.0 µM); 20% in test [6] (setting [7]); 87% (active) in test [6] (setting [8]); 88.4% (active) in test [6] (at 50.0 µM).
On to `Cc1ccc(C(=O)C(CCC#N)(CCC#N)CCC#N)cc1`, for which the growth inhibition in test [1] (setting [7]) was -8%; in test [1] (setting [8]), -5%; in test [1] (at 50.0 µM), -13.7%; in test [2] (setting [7]), -8%; in test [2] (setting [8]), -17%; in test [2] (at 50.0 µM), -0.25%. Moreover, the growth inhibition is -1% in test [3] (setting [7]); -11% in test [3] (setting [8]); 8.85% in test [3] (at 50.0 µM); -15% in test [4] (setting [7]); -3% in test [4] (setting [8]); -6.25% in test [4] (at 50.0 µM). For the same molecule, the growth inhibition in test [5] (setting [7]) is 12%; in test [5] (setting [8]), 15%; in test [5] (at 50.0 µM), 1.1%; in test [6] (setting [7]) it was 4%; in test [6] (setting [8]) it was -6%; in test [6] (at 50.0 µM), 4.3%.
Take `Cc1cc(N)c2cc(NC(=O)Nc3ccc4nc(C)cc(N)c4c3)ccc2n1`: the growth inhibition is 100% (active) in test [1] (setting [7]); 100% (active) in test [1] (setting [8]); 99% (active) in test [1] (at 50.0 µM); 100% (active) in test [2] (setting [7]); 99% (active) in test [2] (setting [8]); 99% (active) in test [2] (at 50.0 µM). The growth inhibition is 99% (active) in test [3] (setting [7]); 67% in test [3] (setting [8]); 99% (active) in test [3] (at 50.0 µM); 99% (active) in test [4] (setting [7]); 100% (active) in test [4] (setting [8]); 95.3% (active) in test [4] (at 50.0 µM). Moreover, the growth inhibition in test [5] (setting [7]) is 99% (active); in test [5] (setting [8]), 99% (active); in test [5] (at 50.0 µM), 98.7% (active); in test [6] (setting [7]), 99% (active); in test [6] (setting [8]) it was 99% (active); in test [6] (at 50.0 µM) it was 98.5% (active).
Turning to `O=[N+]([O-])/C(Cl)=C(\Sc1ccccc1)C(Cl)=C(Cl)Cl`, the growth inhibition in test [1] (setting [7]) is 100% (active); in test [1] (setting [8]), 99% (active); in test [1] (at 50.0 µM), 89.8% (active); in test [2] (setting [7]) it was 100% (active); in test [2] (setting [8]), 100% (active); in test [2] (at 50.0 µM), 93.4% (active). For the same molecule, the growth inhibition in test [3] (setting [7]) is 99% (active); in test [3] (setting [8]), 99% (active); in test [3] (at 50.0 µM), 90.6% (active); in test [4] (setting [7]), 99% (active); in test [4] (setting [8]), 99% (active); in test [4] (at 50.0 µM), 91.9% (active). For the same molecule, the growth inhibition is 99% (active) in test [5] (setting [7]); 99% (active) in test [5] (setting [8]); 91.8% (active) in test [5] (at 50.0 µM); 100% (active) in test [6] (setting [7]); 99% (active) in test [6] (setting [8]); 86.8% (active) in test [6] (at 50.0 µM).
`Cc1cc(N=Nc2ccccc2)ccc1O`: the growth inhibition in test [1] (setting [7]) was -13%; in test [1] (setting [8]) it was 99% (active); in test [1] (at 50.0 µM) it was 99.4% (active); in test [2] (setting [7]), -11%; in test [2] (setting [8]), 100% (active); in test [2] (at 50.0 µM), 99.5% (active). The growth inhibition in test [3] (setting [7]) was -2%; in test [3] (setting [8]), 100% (active); in test [3] (at 50.0 µM), 99.5% (active); in test [4] (setting [7]), -31%; in test [4] (setting [8]), 99% (active); in test [4] (at 50.0 µM), 99.3% (active). Besides, the growth inhibition in test [5] (setting [7]) is 6%; in test [5] (setting [8]), 99% (active); in test [5] (at 50.0 µM) it was 99.3% (active); in test [6] (setting [7]), -8%; in test [6] (setting [8]), 99% (active); in test [6] (at 50.0 µM), 99.3% (active).
